Laboratory results taken from PubChem BioAssay.
“And” between values parts separate entries of the source, which are not always exact repeats. Identical values can stand only once. More than one record can exist for a structure, and the calls need not agree. The source made the active and inactive calls. Rule as the data show it: active = parasite load remaining mostly below about 12% (no sharp cut-off); inactive = mostly above about 10%.

Assay: liver-stage malaria parasite growth inhibition, primary screen, cell-based, HepG2, luciferase luminescence, HepG2 viability (AID 624349);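 also: 100% = mean of DMSO negative control wells on the same plate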
Conditions: P. berghei liver stage in HepG2, luciferase luminescence, concentration not given here; parasite load remaining: stronger effect = lower value; viability: measured here: HepG2 viability without parasites

SMILES	parasite load remaining	viability
CC(=O)O[C@]1(C(C)=O)CC[C@H]2[C@@H]3C=C(Cl)C4=CC(=O)[C@@H]5C[C@@H]5[C@]4(C)[C@H]3CC[C@@]21C	8.85% (inactive)	69%
CN1CCC(=C2c3ccccc3Sc3ccccc32)CC1	16.9% (inactive) and 99.5% (inactive) and 91.2% (inactive)	43.6% and 70.3% and 91.9%
Cc1c(NC(C)C)c(=O)n(-c2ccccc2)n1C	102% (inactive) and 160% (inactive)	100% and 89.9%
N[C@@H](CCC(=O)N[C@@H](CS)C(=O)NCC(=O)O)C(=O)O	31.4% (inactive)	68.2%
O=C(COc1ccc(Cl)cc1)N1CCN(Cc2ccc3c(c2)OCO3)CC1	33.6% (inactive) and 155% (inactive) and 109% (inactive)	49.1% and 91.8% and 89.5%
Cc1cc2c(C(C)C)c(O)c(O)c(C=O)c2c(O)c1-c1c(C)cc2c(C(C)C)c(O)c(O)c(C=O)c2c1O	56.7% (inactive)	83.7%
NCCS(=O)(=O)O	52.5% (inactive)	97.6%
O=C(O)c1cc(=O)c2ccccc2o1	136% (inactive)	95.8%
CCOC(=O)c1ccc(N)cc1	108% (inactive) and 105% (inactive) and 49.4% (inactive)	103% and 76.4% and 98.1%
O=C(O)CN1C(=O)c2cccc3cccc(c23)C1=O	30.8% (inactive)	96.3%
CN(C)CCOC(=O)C(c1ccccc1)C1(O)CCCC1 (stereo unspecified)	73.9% (inactive) and 104% (inactive) and 58% (inactive)	70.9% and 70% and 90.8%
Oc1ccc(Cl)cc1Cc1cc(Cl)ccc1O	11.8% (inactive)	65.1%
CC(=O)Nc1ccc(S(=O)(=O)Nc2ccc([N+](=O)[O-])cc2)cc1	152% (inactive) and 62.3% (inactive)	92.2% and 117%
CCN(CC)C(C)CN1c2ccccc2Sc2ccccc21 (stereo unspecified)	77.1% (inactive) and 61.6% (inactive) and 39% (inactive)	89.3% and 65.2% and 91.5%
CO[C@@H]1[C@@H](OC(N)=O)[C@@H](O)[C@H](Oc2ccc3c(O)c(NC(=O)c4ccc(O)c(CC=C(C)C)c4)c(=O)oc3c2C)OC1(C)C	96.3% (inactive) and 84% (inactive)	73.9% and 88.8%
CCCCCN(CCCCC)C(=O)C(CCC(=O)O)NC(=O)c1ccc(Cl)c(Cl)c1 (stereo unspecified)	72.3% (inactive) and 35.5% (inactive)	92.1% and 74.5%
O=C(O)P(=O)(O)O	127% (inactive) and 15.8% (inactive)	69.2% and 92.6%
CCN(CC)CCOC(=O)C(c1ccccc1)C1CCCCC1 (stereo unspecified)	67.5% (inactive) and 28.1% (inactive)	92.4% and 69.7%
CSc1ccc2c(c1)C(N1CCN(C)CC1)Cc1ccccc1S2 (stereo unspecified)	74.1% (inactive) and 71.4% (inactive) and 63.7% (inactive)	72.2% and 69.9% and 104%

SMILES	parasite load remaining	viability
C=CCc1ccccc1OCC(O)CNC(C)C (stereo unspecified)	48.8% (inactive) and 53.9% (inactive) and 74.6% (inactive)	101% and 91.5% and 140%
COC(=O)N/N=C/c1c[n+]([O-])c2ccccc2[n+]1[O-]	174% (inactive) and 86.3% (inactive) and 64.3% (inactive)	93.9% and 108% and 125%
O=C1OC(c2ccc(O)cc2)(c2ccc(O)cc2)c2ccccc21	95% (inactive) and 84.8% (inactive)	73.9% and 95.1%
O=C(N[C@H](CO)[C@H](O)c1ccc([N+](=O)[O-])cc1)C(Cl)Cl	29.9% (inactive) and 25.5% (inactive)	46.7% and 63%
CC1(C)NC(=O)N(c2ccc([N+](=O)[O-])c(C(F)(F)F)c2)C1=O	54.2% (inactive) and 50.4% (inactive) and 7.05% (inactive)	92.2% and 99% and 125%
CO/N=C1\CN(c2nc3c(cc2F)c(=O)c(C(=O)O)cn3C2CC2)CC1CN (stereo unspecified)	155% (inactive) and 46.4% (inactive)	85.7% and 106%
COc1ccc(C(=O)c2ccccc2)c(O)c1	175% (inactive) and 149% (inactive) and 68.3% (inactive)	96.8% and 72.8% and 91.5%
CCn1cc(C(=O)O)c(=O)c2cnc(N3CCCC3)nc21	91.2% (inactive) and 141% (inactive)	104% and 72%
Oc1cccc(O)c1	91.2% (inactive) and 38.4% (inactive)	77.8% and 101%
Oc1ccc(OCc2ccccc2)cc1	144% (inactive)	102%
O=C(Nc1ccc([N+](=O)[O-])cc1Cl)c1cc(Cl)ccc1O	-1.67% (inactive) and -1.04% (inactive) and -2.1% (inactive)	26.1% and 53.7% and 67.1%
CC(=O)OCC1=C(C(=O)O)N2C(=O)[C@@H](NC(=O)Cc3cccs3)[C@H]2SC1	98.3% (inactive) and 75.9% (inactive) and 62% (inactive)	104% and 75.3% and 99.8%
CC(C)NCC(O)c1ccc2ccccc2c1 (stereo unspecified)	115% (inactive) and 166% (inactive) and 45.3% (inactive)	75% and 89% and 106%
CC[C@]12CCCN3CCc4c(n(c5ccccc45)[C@@](O)(C(=O)OC)C1)[C@@H]32	27.1% (inactive) and 109% (inactive)	48.5% and 87%
CC(N)C(=O)OC(C)(C)Cc1ccc(Cl)cc1 (stereo unspecified)	159% (inactive)	87.1%
O=C(CCBr)N1CCN(C(=O)CCBr)CC1	146% (inactive) and 41.7% (inactive)	86.4% and 105%
COC(=O)[C@@H]1[C@H]2C[C@H]3c4[nH]c5ccccc5c4CCN3C[C@@H]2CC[C@@H]1O	80.6% (inactive) and 73.2% (inactive) and 41.3% (inactive)	101% and 81.3% and 96.5%
NC(=O)c1ccccc1O	47.6% (inactive) and 47.5% (inactive)	78.6% and 92.9%
CCCC(C(=O)OCCN(CC)CC)(c1ccccc1)c1ccccc1	-0.02% (active) and 10.3% (inactive) and 0.005% (inactive)	85.1% and 64.2% and 90.3%
